Here are results for 29 compounds from PubChem BioAssay (NCATS).

Structures are written as SMILES. Results filed as inconclusive are left out. The source made the active and inactive calls. The call rests on the fitted dose curve.
Potency means the concentration at half of the fitted maximal effect.

The assay is described as follows: Primary qHTS to identify inhibitors of SARS-CoV-2 cell entry (AID 1645846). Further: nearly all actives have a fitted effect of over 45% in size. The settings on record: SARS-CoV-2 pseudovirus cell entry assay, luminescence; activity change, negative = inhibition: at 57.1 µM (top of the series) unless noted. In short, it runs like this:
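Data are normalized to wells receiving SARS-CoV-2-S pseudoparticles and those given bald particles. Entry signal was luciferase luminescence in stable hACE2 Expi293F cells, 48 hr post-infection, after 1 hr compound pretreatment.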
(qHTS replaces the single test concentration by a dilution series.)
With `CNC(=O)CCc1cc(-c2ccc(-c3ccc(C(F)(F)F)cc3)cc2)n(-c2ccc(N3CCNCC3)cc2)n1`, the activity change, negative = inhibition was -95.7%.

As to `C=CC(=O)Nc1ccc(F)c(-c2ncnc3[nH]cc(C(=O)OCC)c23)c1`, the call was inactive.

On to `COc1ccc(S(=O)(=O)Nc2cc(-c3csc(C#N)c3)ccc2C)cc1`, for which the activity change, negative = inhibition was -92%.

For `Fc1ccc2[nH]ccc2c1-c1nc(N2CCOCC2)c2sc(CN3CCN(CC4CC4)CC3)cc2n1`, the Potency is 31.6 µM (active).

Consider `NC(=O)[C@H]1CCS[C@@H]2C[C@]3(CCCN3C(=O)Cc3ccc(NC(=O)COc4ccc(Cl)cc4Cl)cc3)C(=O)N12`, for which the Potency was 25.1 µM (active).

Turning to `CC(C)NC(=O)C1CCC(n2c(NC(=O)c3ccc(F)cc3)nc3ccc(CN4CCC(C(C)(C)O)CC4)cc32)CC1` (centres undefined), the activity change, negative = inhibition was -10.3% [at 27.1 µM].

On to `CN1CCN(C(=O)c2ccc(-c3ccc4c(C=O)c(O)ccc4c3)s2)CC1`, for which the call was inactive.

On to `CN(C)C/C=C/C(=O)Nc1ccc(C(=O)Nc2cccc(Nc3ncc(Cl)c(-c4c[nH]c5ccccc45)n3)c2)cc1`, for which the Potency is 1 µM (active).

On to `Cc1nc2ccc(C(=O)N3CCC4(CC3)CC(=O)c3c(cnn3C(C)C)C4)cc2[nH]1`, for which the Potency was 14.1 µM (active).

For `CNCCn1c(=O)c2cc(OC)c(OC)cc2c2cnc3cc4c(cc3c21)OCO4`, the activity change, negative = inhibition was -98.1% [at 11.3 µM].

Consider `Cc1[nH]c2ccccc2c1CCNCc1ccc(/C=C/C(=O)NO)cc1`, for which the compound was called inactive.

For the compound `O=C(O)C[C@H]1CCc2c1[nH]c1ccc(OCc3ccc(C4CCCC4)c(C(F)(F)F)c3)cc21`, the activity change, negative = inhibition was -95.5%.

Regarding `CCc1c(-c2ccccc2C)nc2c(C#N)c[nH]n2c1=O`, the activity change, negative = inhibition was -14.3%.

With `O=C(NCc1ccc(S(=O)(=O)c2cccc(C(F)(F)F)c2)cc1)c1cnc2[nH]ncc2c1`, the activity change, negative = inhibition is -97.3%.

As to `O=C(NCCCNc1nc(Nc2cccc(CN3CCOCC3)c2)ncc1C1CC1)C1CCC1`, the result was inactive.

In the case of `CCCCN(CCCC)C(=O)CN1C[C@H](c2ccc3c(c2)OCO3)[C@@H](C(=O)O)[C@@H]1c1ccc(OC)cc1`, the activity change, negative = inhibition is -74.4%.

On to `N#Cc1cc2cc(CN3CCC(Nc4ncnc5sc(CC(F)(F)F)cc45)CC3)c(O)cc2n1Cc1cn[nH]c1`, for which the Potency was 17.8 µM (active).

As to `COc1nc(OCc2cccc(-c3ccccc3)c2C)ccc1CNCCNC(C)=O`, the Potency was 11.2 µM (active).

Turning to `CC(=O)NCC(=O)N1[C@@H]2CC[C@H]1c1ccc(Nc3ncc(C(F)(F)F)c(NC4CCC4)n3)cc12`, the Potency was 3.16 µM (active).

Regarding `COC(C)(C)CCn1nc(Nc2c(C)cccc2C)c2cnc(Nc3ccc(OCCN4CCCC4)c(F)c3)nc21`, the Potency was 11.2 µM (active).

Take `CCNCCc1ccc(CN(CC)c2cc(OC)ccc2[C@@H]2CCc3cc(O)ccc3C2)cc1`: the Potency was 31.6 µM (active).

Take `Nc1nc(N)c2nc(-c3cccc(Cl)c3)c(N)nc2n1`: the activity change, negative = inhibition was 1.13%.

Take `COc1nnc2ccc(N3CCC(c4ccc(OCCN5CCN(C)C(=O)[C@H]5C)cc4)CC3)nn12`: the call was inactive.

Regarding `CC1(C)C(N(O)C(=O)Nc2ccc(Cl)cc2)N(c2ccc(Cl)cc2)C(=O)N1CC(=O)N/N=C/C=C/c1ccc([N+](=O)[O-])o1` (centres undefined), the Potency is 17.8 µM (active).

Take `CCC[C@H](N[C@H]1CCc2cc(F)cc(F)c2C1)C(=O)Nc1cn(C(C)(C)CNCC(C)(C)C)cn1`: the Potency is 31.6 µM (active).

Take `C[C@@H](Oc1ccc2[nH]nc(/C=C/c3cnn(CCO)c3)c2c1)c1c(Cl)cncc1Cl`: the activity change, negative = inhibition was -97.5%.

`C[C@H](CCC(=O)O)[C@H]1CC[C@H]2[C@@H]3[C@@H](O)C[C@@H]4C[C@H](O)CC[C@]4(C)[C@H]3CC[C@]12C`: the activity change, negative = inhibition is -16.5%.

In the case of `Cc1cc2c(F)c(Oc3ncnn4cc(OCC(C)OC(=O)C(C)N)c(C)c34)ccc2[nH]1` (centres undefined), the Potency was 11.2 µM (active).

`O=C(NO)c1cnc(N2C[C@H]3C[C@@H]2CN3c2cc(C(F)(F)F)ccn2)nc1`: the outcome was inactive.
